Source: PubChem
MLL AF4-AF9 inh: blocks AF4 peptide binding to human AF9. inhibition, % at 10 µM. 350,000 tested, 0.47% active. AID 651704. P42568. AlphaScreen, biotin-AF4 peptide binding to FLAG-AF9;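 active = every replicate reaching a set inhibition limit, whatever the replicate mean, cut at about 25% in these data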;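 note: 0% = plate neutral control median and 100% = total signal loss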
Target sequence (P42568 whole entry, looked up): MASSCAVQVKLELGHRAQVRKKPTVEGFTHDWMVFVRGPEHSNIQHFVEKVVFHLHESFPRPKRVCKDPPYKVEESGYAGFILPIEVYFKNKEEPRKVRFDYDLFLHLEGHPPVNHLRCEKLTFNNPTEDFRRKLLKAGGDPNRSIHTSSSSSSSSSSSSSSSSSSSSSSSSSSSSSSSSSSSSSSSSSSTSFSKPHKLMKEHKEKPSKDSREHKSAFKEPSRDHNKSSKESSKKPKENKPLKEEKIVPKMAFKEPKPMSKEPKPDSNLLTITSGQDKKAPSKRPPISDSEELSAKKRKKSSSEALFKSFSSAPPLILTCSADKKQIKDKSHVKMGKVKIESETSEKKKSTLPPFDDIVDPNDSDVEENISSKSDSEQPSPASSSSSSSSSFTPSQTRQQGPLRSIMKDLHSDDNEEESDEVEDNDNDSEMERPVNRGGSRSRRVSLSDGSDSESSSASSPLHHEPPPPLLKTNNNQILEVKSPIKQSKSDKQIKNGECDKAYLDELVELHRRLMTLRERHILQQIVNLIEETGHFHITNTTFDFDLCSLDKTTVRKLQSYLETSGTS
rRNA inh HTS: selective bacterial rRNA inhibition in E. coli; AID 720706; E. coli WT GFP vs humanized-ribosome RFP mutants, fluorescence, 24 h; stronger effect = lower value; DMSO median 0, no signal -100; 350,000 tested, 1.6% active; GFP signal change (wild-type ribosome), % (concentration not given with the values);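 active = significant combined selectivity score with lowered wild-type GFP, culture density cut under 30%, mutant RFP and density less affected; inactive = any of these conditions unmet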
MITF act: increases MITF-driven TRPM1 promoter luciferase signal | SK-MEL-5 TRPM1-promoter luciferase, 24 h; % of positive control, neutral wells = 0 | activation, % at 12.5 µM | 300,000 tested, 0.75% active | AID 588334;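 active = mean activation of at least 80% with every replicate also reaching 80%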;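 note: 0% = neutral control wells and 100% = parthenolide positive control wells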
Wnt bcat act: activates Wnt/beta-catenin signaling in a reporter cell assay. activation, % at 9.35 µM. 300,000 tested, 1.2% active. activator, plate reader. AID 743398; in the data active = activation above about 30%, passing the limit was not always enough;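 note: 0% = neutral control wells and 100% = positive control wells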
esBAF inh: inhibitors of esBAF chromatin remodeling in mouse ES cells; Bmi1-luciferase knock-in reporter, 24 h; 100% = twice the neutral-well signal; reporter increase, % at 12.5 µM; 350,000 tested, 2% active; AID 602393; in the data active = activation above about 40%;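 note: 0% = median of the plate's neutral control wells and 100% = double that signal; a rise in the Bmi1 reporter signal indicates esBAF inhibition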
The depositor's hits bear a star; ? = inconclusive; · = not tested or not shown. Hits are enriched below; roughly 3.7% of the tested compounds scored in any of these assays.

SMILES	MLL AF4-AF9 inh	rRNA inh HTS	MITF act	Wnt bcat act	esBAF inh
C/C(=N\NC(=O)c1cccs1)c1ccc2c(c1)OCO2	-2	8	34	7	·
Cc1ccc2nc(NC(=O)COC(=O)c3ccncc3)sc2c1	1	0	72	26	·
COc1cc(C(=O)Nc2ccc3ccccc3c2)cc(OC)c1OC	-6	-25*	·	3	·
O=S(=O)(c1ccc(S(=O)(=O)N(Cc2cccs2)CC2CCCO2)cc1)N1CCCCC1 (stereo not drawn)	·	·	-10	·	2
O=C(O)CC1(CC(=O)NCc2ccc(Cl)cc2)CCCCC1	-1	-5	-1	-2	-1
COc1ccccc1/C=C1\SC(=S)N(CCC(=O)NCCCn2ccnc2)C1=O	7	-24*	6	0	-13
CCOC(=O)C(NC(=O)c1ccc(F)cc1)(Nc1sc2c(c1C(N)=O)CCC2)C(F)(F)F (stereo not drawn)	0	6	-10	108*	·
COc1cccc(NC(=O)c2nc(S(C)(=O)=O)ncc2Cl)c1	-14	-2	-54	-10	-10
COc1cc2c(c(OC)c1OC)-c1c(cc3c(c1OC)OCO3)[C@@H](OC(C)=O)[C@H](C)[C@H](C)C2	4	-42*	11	0	-7
COc1ccc(C)cc1NC(=O)CSc1nnnn1Cc1ccccc1	·	·	-5	44*	·
CCC(c1nnnn1-c1c(C)cccc1C)N1CCN(c2cccc(C(F)(F)F)n2)CC1 (stereo not drawn)	-1	6	·	-5	·
O=S(=O)(O)c1cc(OS(=O)(=O)c2ccccc2)cc2ccccc12	1	-4	·	0	11
CN(C)N1C(N)=C(C#N)C(c2cccc(Cl)c2)C2=C1CCCC2=O (stereo not drawn)	7	1	2	0	-6
O=C(Cc1ccccc1)NC(=S)Nc1ccc2oc(-c3ccccc3F)nc2c1	·	·	125*	·	7
C/C(=N/OC(=O)C1CC1c1ccccc1)c1ccccc1 (stereo not drawn)	-2	-21*	8	0	·
CCc1ccc(N2Cc3ccccc3C2)cc1	5	1	86*	2	·
O=C(NC(=S)NC1CCCCCC1)c1cncc(Br)c1	·	·	95*	37*	·
Cc1csc(NC(=O)c2ccc(COc3ccccc3)o2)n1	-4	-8	48	27	63*
CCOC(=O)c1sc2nc(C)nc(SCC(=O)N(CC)C3CCS(=O)(=O)C3)c2c1C (stereo not drawn)	-4	-2	-4	-6	·
C/C(=N\OC(=O)NC(C)C)c1sc(-c2ccc(Cl)cc2)nc1C	·	·	62	-5	38
CCCCN1C(=O)c2cccc3cc(O)cc(c23)C1=O	1	·	·	61*	·
Cc1cc(=O)c2ccccc2n1Cc1ccccc1	-2	-22*	-22	-10	·
O=C(Cc1ccccc1[N+](=O)[O-])NCc1ccc(Cl)cc1Cl	·	·	94*	17	·
CO[C@@H]1CN(C)C(=O)c2ccc(NC(=O)NC(C)C)cc2OC[C@H](C)N(C(=O)CC2CC2)C[C@H]1C	-3	1	·	·	3
COc1ccc(/C=C/C(=O)Nc2cc(S(=O)(=O)N3CCOCC3)ccc2N2CCCC2)cc1OC	5	-22*	-11	-1	·
SMILES	MLL AF4-AF9 inh	rRNA inh HTS	MITF act	Wnt bcat act	esBAF inh
Cc1ccccc1-n1ncc2c(SCC(=O)NC3CCCC3)ncnc21	-1	12	-21	-2	12
CC1(C)CC(=O)C=C(c2cc3ccccc3s2)C1	3	8	35	10	19
O=C1c2ccccc2C(c2nnnn2Cc2ccccc2)N1Cc1cccs1 (stereo not drawn)	-2	-26*	·	-2	·
CC(c1ccccc1)N1CC(C(=O)Nc2ccc(F)cc2)CC1=O (stereo not drawn)	-2	3	9	-3	0
c1ccc(-c2nnc(SCCC3OCCCO3)o2)cc1	·	·	11	48*	·
C=C1C(=O)C=C[C@]2(C)C[C@@H]3OC(=O)[C@](C)(O)[C@H]3C[C@@H]12	-8	-18	-93	43*	9
CC1(C)Cc2c(cnn2-c2ccc(F)cc2)C(NC(=O)C2=NNC(=O)CC2)C1 (stereo not drawn)	-2	-2	31	-1	52*
Cc1ccc(C(=O)C(C)OC(=O)C2=COCCO2)cc1C (stereo not drawn)	·	·	-5	·	-6
CCc1cccc(C)c1NC(=O)COC(=O)Cn1c(C)csc1=O	0	14	5	-1	·
CC(=O)Nc1cc2c(cc1Br)-c1ccccc1C2	-12	5	9	0	56*
CC(C)(C)NC(=O)NC(=O)COc1ccc(Br)cc1Br	-1	·	32	?	·
O=C(Nc1cccc2ccccc12)c1ccc(OC(=S)N2CCOCC2)cc1	·	·	42	15	45*
Cc1ccccc1Nc1nnc(SCC2CCCCO2)s1 (stereo not drawn)	-3	-22*	13	50*	16
CCOC(=O)c1c(C)[nH]c(N=Nc2ccccc2Cl)c1C	8	-8	65	46*	64*
O=C(CCC1CCCN(C(=O)c2ccncc2)C1)NCc1ccc(F)c(F)c1 (stereo not drawn)	0	6	1	-1	·
C[C@@H]1CN([C@@H](C)CO)C(=O)c2cc(NC(=O)c3ccncc3)ccc2O[C@@H]1CN(C)Cc1ccc(C(F)(F)F)cc1	-5	-4	·	·	-14
NC(=O)c1ccc(NC(=O)C#Cc2ccccc2)cc1	-2	7	-9	41*	32
N#C/C(=C(/O)c1cccc(F)c1)c1nc2ccccc2s1	4	-23	52	34*	·
CC(=O)c1ccc(NC(=O)COC(=O)C2CCN(S(=O)(=O)c3cccs3)CC2)cc1	-6	-11	1	-4	0
COc1ccc(NC(=O)c2cccc(OS(=O)(=O)N(C)C)c2)cc1	-8	4	49	55*	26
O=C(Nc1ncccn1)c1ccc([N+](=O)[O-])cc1	-2	9	13	0	·
Cc1ccn2cc(CCNC(=O)c3ccc(Br)o3)nc2c1	-16	-3	-2	-1	6
CCC(=O)N1C[C@H](C)[C@@H](OC)CN(C)C(=O)c2cc(NC(=O)C3CC3)ccc2OC[C@H]1C	-2	0	·	·	0
O=C(c1cc(COc2ccc3ncccc3c2)on1)N1CCCC1	-3	-24*	-14	1	0
C[C@H](O)C#Cc1ccc([C@@H]2[C@@H](CO)N3CCCCN(S(=O)(=O)c4ccccc4)C[C@H]23)cc1	-5	3	·	·	·
C[C@H](NC(=O)[C@H]1[C@H](CO)[C@H]2Cn3c(ccc(C4=CCCCC4)c3=O)[C@H]2N1C)c1ccccc1	2	-7	·	·	5
Cn1cncc1C#Cc1ccc2cc(C(C)(C)O)oc(=O)c2c1	-1	-10	19	3	13
Cc1c(CC(C)C)nc(N)c(C#N)c1-c1ccccc1	·	·	-3	·	87*
CCOCc1nnc(NC(=O)c2ccc(OC)cc2)s1	·	·	37	·	53*
